From PubChem
ELG1 genotoxic: inducers of genotoxicity in HEK293T ELG1-luciferase cells; HEK293T ELG1-luciferase reporter, luminescence, 16 h; Potency, µM (highest dose often 46 µM), hits mostly activators; 330,000 compounds, 1.3% hits; further: nearly all actives have a fitted effect of over 60% in size
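DMSO vehicle served as control against compound-treated ELG1-luciferase HEK293T cells; exposure lasted 16 hr at 37 °C and 5% CO2, followed by ONE-Glo luminescence detection after 30 min.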
FLuc counter: firefly luciferase modulation, counter-screen for miR-21 project. P08659. purified FLuc, Km substrates, luminescence inhibition. Potency, µM (titrated, usually from 57.5 µM), hits mostly inhibitors. 360,000 compounds, 6.9% hits. AID 588342; further: nearly all actives have a fitted effect of over 55% in size
Target sequence (P08659 whole entry, looked up): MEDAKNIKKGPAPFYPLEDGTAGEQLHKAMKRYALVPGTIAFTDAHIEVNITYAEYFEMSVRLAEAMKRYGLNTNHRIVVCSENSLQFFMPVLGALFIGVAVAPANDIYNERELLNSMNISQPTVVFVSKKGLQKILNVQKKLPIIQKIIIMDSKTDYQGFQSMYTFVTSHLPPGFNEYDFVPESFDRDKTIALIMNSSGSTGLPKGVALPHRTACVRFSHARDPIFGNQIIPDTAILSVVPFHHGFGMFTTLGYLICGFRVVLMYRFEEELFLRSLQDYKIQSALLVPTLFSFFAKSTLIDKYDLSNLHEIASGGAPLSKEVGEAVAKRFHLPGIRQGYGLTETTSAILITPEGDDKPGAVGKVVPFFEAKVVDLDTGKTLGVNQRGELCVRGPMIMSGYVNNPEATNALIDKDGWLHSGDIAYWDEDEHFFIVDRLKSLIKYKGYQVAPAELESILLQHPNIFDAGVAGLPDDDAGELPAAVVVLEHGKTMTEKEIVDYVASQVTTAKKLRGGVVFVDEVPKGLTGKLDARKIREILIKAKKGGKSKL
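Purified P. pyralis luciferase (10nM final) with 10uM D-luciferin and 10uM ATP (Km levels) in 50mM Tris acetate pH 7.5, 10mM Mg acetate, 0.01% Tween-20, 0.05% BSA; qHTS 6-point titration, ~60 µM downward; luminescence read.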
Rab9 promoter act: activators of Rab9 promoter. Huh7 Rab9 promoter-luciferase reporter, luminescence, 24 h. Potency, µM (titrated, usually from 9.22 µM), hits mostly activators. 320,000 compounds, 2.8% hits; further: nearly all actives have a fitted effect of over 60% in size
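Cells were plated at 1500 per well in reduced-serum medium with 10% FBS and left 2 h. Compound in DMSO was then added for 24 h at 37 °C. Reporter signal was read by luminescence after 10 min with luciferase detection reagent.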
SMN2 splice up: SMN2 splice variant enhancement; 210,000 compounds, 2.8% hits; AID 1458; Potency, µM (top dose mostly 46.1 µM), hits mostly activators; HEK293 SMN2-luciferase splicing reporter, luminescence, 30-36 h; further: nearly all actives have a fitted effect of over 55% in size
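HEK293 cells carry an SMN2 minigene-luciferase reporter in which exon 7 inclusion puts luciferase in frame. Cells were seeded at 2000 cells/well, attached for 10-12 hours, then exposed to compounds for 30-36 hours at 37C before ONE-Glo luminescence.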
NPC1 promoter act: activators of NPC1 promoter. Potency, µM (titrated, usually from 9.22 µM), most hits filed as activators. 320,000 compounds, 2.4% hits. Huh7 NPC1 promoter luciferase reporter, 24 h. AID 485313; further: nearly all actives have a fitted effect of over 60% in size
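Stably transfected Huh7 (NPC1 promoter→luciferase), 1500 cells/well in Opti-MEM + 10% FBS, 2 h settle, then compound 24 h at 37 °C. Luminescence after 10 min with Amplite reagent.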
Luc counter: counter-screen: inhibitors of Kinase-Glo firefly luciferase. AID 1379. Potency, µM (doses to about 38.3 µM), actives largely listed as inhibitors. Kinase-Glo luciferase, ATP luminescence, 8 min. 200,000 compounds, 0.28% hits; further: nearly all actives have a fitted effect of over 60% in size
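Compounds were added to a substrate mix at pH 7.2 (50 mM imidazole, 10 uM ATP, within the enzyme's linear range), followed by Kinase-Glo detection reagent; luminescence was measured after 8 minutes at ambient temperature.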
A number is an active result; n = inactive; u = inconclusive; x = not tested or not shown; [ ] = dose if it differs, or a comment. The list is not random: actives were taken first. Their share in the collection is about 7.3%. The call rests on the fitted dose curve; in most records, active means well fitted curve in the direction sought with a large enough effect; inconclusive means small, poorly fitted or top-dose-only effect, or another doubt; inactive means no such curve, though single readings can be large; an effect the other way counts as inactive or inconclusive.

SMILES	ELG1 genotoxic	FLuc counter	Rab9 promoter act	SMN2 splice up	NPC1 promoter act	Luc counter
Cc1cc(C)c(NC(=O)CCN2C(=O)c3ccccc3Sc3ncccc32)c(C)c1	x	n	x	x	x	x
CC(=O)c1ccc(OCc2cc(C(=O)NC(C)CCn3cccn3)no2)cc1 (stereo not given)	18.3µM	15.1µM	3.98µM	x	2.82µM	x
CCOC(=O)C(=CNc1ccc2c(c1)CCN2C(C)=O)C(=O)OCC	n	12µM	n	x	n	x
Cc1ccc(NC(=O)Nc2cccn(Cc3c(F)cccc3Cl)c2=O)cc1	n	7.6µM	n	n	n	n
COc1ccc(C(=O)NNC2=CC(=O)CC(C)(C)C2)cc1	n	n	n	n[1.84 µM]	n	n
CCc1ccccc1NC(=O)CN(C)C(=O)CSc1nnc(Nc2cccc(C)c2)s1	n	12µM	n	n	n	n
COC(=O)c1cccc(Nc2ncnc3sccc23)c1	n	u	n	n	n	n
Cc1ccc(Sc2c(C)nn(C(=O)c3ccc(Cl)cc3)c2C)cc1	x	n	x	n	x	x
COc1ccc(/C=N/NC(=O)c2ccccc2O)cc1CSc1ccccn1	n	19µM	n	n	n	n
C[C@@H]1Cc2ccccc2N1NC(=O)c1ccc(Cl)c(S(N)=O)c1 (stereo not given in full)	x	x	x	n	x	n
O=C(Nc1ccc(-c2noc(CCc3ccccc3)n2)cc1)c1ccco1	u	4.26µM	1.12µM	2.82µM	1.26µM	n
Cc1cc(N/N=C/c2ccco2)c2ccccc2n1	n	n	n	n	n	n
CN(CCOc1ccccc1)C(=O)c1ccc2c(c1)OCO2	n	u	u	x	n	x
CCOC(=O)c1ccc2nc(Nc3nc4ccc(F)cc4s3)sc2c1	n	u	n	n	n	n
COc1ccccc1CNC(=O)CN1C(=O)COc2ccc(S(=O)(=O)Nc3ccccc3)cc21	x	n	x	x	x	x
Cc1nonc1C1CCCN1C(=O)c1cc(COc2ccc(F)cc2F)on1 (stereo not given)	u	9.5µM	2.2µM	x	u	n
COC(=O)C1CCN(CC(=O)Nc2ccc3c(c2)OCCO3)CC1	n	x	x	x	x	x
CNC(=S)N1CCN(c2nc(-c3ccc(Cl)cc3)cs2)CC1	n	u	n	x	n	x
Cc1nc2ccc(NC(=O)Cc3ccc(Br)cc3)cc2s1	n	n	n	x	n	x
CCOC(=O)CSc1nc2c(sc3ccccc32)c(=O)n1Cc1ccc(OC)cc1	x	n	x	x	x	x
Cc1cnc(NC(=O)CSc2nnc(-c3ccccc3)o2)s1	u	n	2µM	10µM	3.5µM	n
CCOC(=O)c1cc(S(=O)(=O)Nc2c(C)cc(C)cc2C)[nH]n1	x	n	x	x	x	x
COC(=O)c1ccc2nc(NC(=O)CN3C(=O)CCC3=O)sc2c1	n	u	n	n	n	n
O=C(O)/C(=C\c1ccncc1)c1cccc2ccccc12	x	x	x	n[9.22 µM]	x	n[7.66 µM]
COc1c(Cl)cc(C(=O)NN)cc1Cl	u	n	n	x	n	n
SMILES	ELG1 genotoxic	FLuc counter	Rab9 promoter act	SMN2 splice up	NPC1 promoter act	Luc counter
N#Cc1c(/N=C/c2ccco2)sc2c1CCCCC2	u	0.169µM	3.55µM	n	0.794µM	u
COc1cccc(OCc2cc(C(=O)N3CCN(C)C(c4ccccc4)C3)no2)c1 (stereo not given)	n	27µM	u	x	n	x
O=C(NC(=S)Nc1ccc(CN2CCOCC2)cc1)c1ccc2c(c1)OCCO2	n	16.9µM	n	x	u	x
O=C(O)c1ccncc1.O=C(O)c1ccncc1.[NH2-].[NH2-].[Pt]	x	x	x	n[9.22 µM]	x	n[7.66 µM]
COCCn1c(CCC(=O)Nc2ccc(C)c(Cl)c2)nc2cccnc21	x	n	x	n	x	x
COc1ccc2nc(NC(=O)c3cc(=O)c4cc(C)cc(C)c4o3)sc2c1	x	n	x	n	x	x
CC(=O)c1cccc(NC(=O)c2ccc(-n3c(C)nnc3C)cc2)c1	x	n	x	x	x	x
COC(=O)c1ccc(NC(=O)CCN2CCCCC2)cc1	n	n	n	n	n	n
CCCN(CCC)CCCNC(=O)c1cc2c(=O)n(C)c3ccccc3c2s1	x	n	x	n	x	x
COC(=O)c1ccc(NC(=O)Nc2ccc(F)cc2)cc1	n	11µM	u	n	u	n
Nc1c(C(=O)Nc2ccc(Br)cc2)sc2nc(-c3ccco3)ccc12	n	u	n	n	n	n
COc1cc(/C=C/C(=O)N2CCCCC2=O)cc(OC)c1OC	x	x	x	x	x	n
CCCn1c(/N=C/c2ccccc2O)nc2ccccc21	n	n	n	n	n	n
CN(C)/C=N/c1ncc(C(=O)c2ccc(-c3ccccc3)cc2)s1	n	21µM	n	n	n	n
Cc1cc(NC(=O)c2noc3c2CCc2ccccc2-3)no1	u	n	u	u	n	n
O=C(N/N=C/c1ccc[nH]1)c1ccccc1O	u	9.5µM	u	x	n	n
O=C(Nc1nnc(-c2ccc(F)cc2)o1)c1ccco1	n	17µM	n	x	n	x
COc1c(C(=O)NNC(=O)c2ccccc2)csc1Br	u	11µM	2.8µM	x	u	x
CCOc1ccccc1NC(=O)C(=O)c1cc(C)n(-c2cccc(C)c2C)c1C	x	n	x	x	x	x
CCOC(=O)Cn1c(=O)n(CC2CCCO2)c2nc(-c3cccc(C)c3)nc(C(N)=O)c21 (stereo not given)	x	n	x	x	x	x
O=C(Nc1ccc2c(c1)OCO2)OCc1ccccc1	u	6µM	1.3µM	20µM	1.6µM	n
COc1ccccc1NC(=O)COC(=O)c1cc2c(s1)CCC2	n	8.49µM	n	x	n	x
O[C@H]([C@H](O)[C@@H](O)c1nc2ccccc2[nH]1)[C@@H](O)c1nc2ccccc2[nH]1	x	x	x	n[9.22 µM]	x	n[7.66 µM]
CCc1cccc(CC)c1NC(=O)CCS(=O)(=O)c1ccc2c(c1)CCN2C(C)=O	x	n	x	n	x	x
O=C(NCCc1ccccc1)c1cc(-c2ccco2)on1	u	6µM	2.8µM	10µM	2.5µM	n
SMILES	ELG1 genotoxic	FLuc counter	Rab9 promoter act	SMN2 splice up	NPC1 promoter act	Luc counter
Clc1ccc(Nc2nc(-c3cccnc3)cs2)cc1	u	11µM	n	n	n	n
O=C(N/N=C/c1cccnc1)c1sc2ccccc2c1Cl	n	19µM	n	x	n	x
COc1ccc(/C=N/NC(=O)c2nn(-c3ccc(Cl)cc3)c(=O)c3c(N)scc23)cc1	n	u	n	n	n	n
COc1ccccc1/C=C/C(=O)Nc1nc(N)n(-c2ccccc2)n1	n	19µM	n	x	n	x
CCOC(=O)c1c(C)[nH]c(C)c1C(=O)CSc1nnc(-c2ccc(OC(F)F)cc2)o1	n	n	n	n	n	n
COc1cccc(C(=O)NC(=O)Nc2cc(C)on2)c1	u	u	1.6µM	11µM	u	n
c1ccc(-c2cc3nccc(-c4ccccn4)n3n2)cc1	u	9.5µM	2.2µM	x	2.5µM	x
CCCc1cc(C(=O)Nc2ccccc2SC)no1	u	u	u	u	n	n
